Experimental data: PubChem BioAssay (NCI)
About 79,000 compounds went through this panel and 15% of them were active in at least one assay; those are over-represented in the sample as a whole. Activity calls are given as the source filed them. Rule as the data show it: active = growth inhibition above about 70%; inactive = the rest.

What was measured:
[1] = NCI Yeast Anticancer Drug Screen. Data for the rad50 strain (AID 155);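 also: 0% = growth of vehicle-only cultures of the same strain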; details: S. cerevisiae rad50 strain growth inhibition; at 50.0 µM; active compounds read high
Procedure, shortened: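 DNA repair mutant yeast, compound exposure, growth read-out; inhibition is taken relative to vehicle.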

[2] = NCI Yeast Anticancer Drug Screen. Data for the mec2-1 strain (AID 157); details: S. cerevisiae mec2-1 strain, at 50.0 µM, active compounds read high
Procedure, shortened: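 Cells of the genetically defined mec2-1 yeast strain are incubated with test compound. Inhibition of growth is calculated against vehicle-treated controls.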

[3] = NCI Yeast Anticancer Drug Screen. Data for the sgs1 mgt1 strain (AID 161);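 also: 0% = growth of cultures given vehicle only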; details: S. cerevisiae sgs1 mgt1 strain, at 50.0 µM, active compounds read high
Procedure, shortened: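 Inhibition of yeast growth, normalised to vehicle-treated controls, is reported for a strain bearing genetic alterations in DNA damage repair.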

[4] = NCI Yeast Anticancer Drug Screen. Data for the cln2 rad14 strain (AID 165);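 also: 0% = growth equal to vehicle treated cultures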; details: S. cerevisiae cln2 rad14 strain, at 50.0 µM, active compounds read high
Procedure, shortened: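 The screen exposed genetically defined yeast (cln2 rad14) to test compounds and scored growth inhibition relative to vehicle-treated controls.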

[5] = NCI Yeast Anticancer Drug Screen. Data for the bub3 strain (AID 167); details: S. cerevisiae bub3 mutant strain, at 50.0 µM, active compounds read high
Procedure, shortened: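 In this screen, a yeast mutant lacking normal mitotic checkpoint function is challenged with compound. Relative growth versus vehicle gives the inhibition value.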

[6] = NCI Yeast Anticancer Drug Screen. Data for the mlh1 rad18 strain (AID 175); details: S. cerevisiae mlh1 rad18 strain growth inhibition; at 50.0 µM; active compounds read high
Procedure, shortened: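 Compound-treated yeast growth, normalised to vehicle controls. Strain bears defined DNA repair mutations.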

Measured: growth inhibition

Cc1c(S)cnc2ccccc12
inactive: [1] -0.55% | [2] -6.25% | [3] 1.7% | [4] -66.6% | [5] -14.8% | [6] 2.85%

CCN(CC)CCOc1c(C)cccc1C
inactive: [1] -5.15% | [2] 3.45% | [3] -13.1% | [4] -14.2% | [5] 12.1% | [6] -2%

CC(=O)C(C)(C)O
inactive: [1] 45.4% | [2] -5.55% | [3] 48.8% | [4] -8.7% | [5] 14.2% | [6] 38.9%

NC(C(=O)O)C1CCCC1 (stereo not drawn)
inactive: [1] 2.8% | [2] -5.1% | [3] -20.8% | [4] -14% | [5] -92.8% | [6] 7.6%

CCn1cc(C(=O)O)c(=O)c2ccc(-c3ccncc3)cc21
inactive: [1] 3.35% | [2] 8.7% | [3] 5.75% | [4] -7.85% | [5] 17% | [6] 11.4%

COc1ccc(N=N/C(=N/NC(=O)c2ccccc2)c2ccc(N(CCC#N)CCC#N)cc2C)cc1
inactive: [1] -4.35% | [2] -13.5% | [3] -22.8% | [4] -7.2% | [5] -23.1% | [6] -44.5%

O=C(NNC1CCN(Cc2ccccc2)CC1)c1ccccc1
inactive: [1] 12.5% | [2] -18% | [3] 5.35% | [4] 16.9% | [5] 2.5% | [6] 13.4%

CCC1(C)CCC(C)c2ccccc21 (stereo not drawn)
inactive: [1] -1.75% | [2] -5.4% | [3] 3.45% | [4] 3.45% | [5] -0.8% | [6] 0.3%

CC(=O)N1C(=O)C2(Nc3cccnc3N2)c2ccccc21 (stereo not drawn)
inactive: [1] -4.85% | [2] 16.4% | [3] -1.8% | [4] -1.35% | [5] -0.95% | [6] -16.1%

COC(=O)NC1(NC(=O)OC)NC(=O)c2cc(OC)c(OC)cc2N1
inactive: [1] 6.25% | [2] -10.4% | [3] 27.4% | [4] -16.5% | [5] 6.55% | [6] 5.75%

Nc1ccc2nc3n(c(=O)c2c1)CCCCC3
inactive: [1] -25.1% | [2] -11.4% | [3] 1.4% | [4] 23.2% | [5] 0.65% | [6] 10.8%

NC1=NNC(=O)/C1=C/c1ccccc1
inactive: [1] 16.6% | [2] 5.85% | [3] 0.55% | [4] -17.1% | [5] -10.2% | [6] 22.2%

C[N+](C)(C)C1(Cc2ccccc2)c2ccccc2-c2ccc(Cl)cc21 (stereo not drawn)
inactive: [1] 29.1% | [2] 4.85% | [3] 21.2% | [4] -15.8% | [5] -6.8% | [6] 5.9%

CCOC(=O)c1cc(C)[nH]c1C
inactive: [1] 2.65% | [2] -1.9% | [3] -0.55% | [4] -17.6% | [5] 23.2% | [6] 3.9%

CS(=O)(=O)OC1COC(c2ccccc2)OC1C1OC(c2ccccc2)OCC1OS(C)(=O)=O (stereo not drawn)
inactive: [1] -26.7% | [2] -3.85% | [3] -31.9% | [4] -4% | [5] -0.9% | [6] -7.25%

CCOC(=O)N1C=Cc2ccccc2C1C(=N)N (stereo not drawn)
inactive: [1] -20.2% | [2] -12.3% | [3] -11% | [4] -7.7% | [5] -6.3% | [6] -13.6%

CNc1ccn(C2OC(CO)C(O)C2SC(C)(C)C)c(=O)n1 (stereo not drawn)
inactive: [1] 6.15% | [2] 0.25% | [3] 13.7% | [4] 9.1% | [5] 0.45% | [6] 28.6%

O=C1C2C(Cl)C(Cl)C(Cl)C(Cl)C2C(=O)N1NC1CCC([N+](=O)[O-])CC1[N+](=O)[O-] (stereo not drawn)
inactive: [1] -22.9% | [2] -16.4% | [3] -18.5% | [4] 17.4% | [5] 2.5% | [6] 10.1%

O=c1[nH]c(=O)n(C2OC(CO)C(O)C2O)cc1Oc1ccccc1 (stereo not drawn)
inactive: [1] 7.8% | [2] 2.9% | [3] 4.2% | [4] 12.4% | [5] -0.4% | [6] -13.8%

CCOC(=O)C1=C(C)c2ccccc2OC1C(=O)O (stereo not drawn)
inactive: [1] 4.55% | [2] 11.1% | [3] 16.8% | [4] -23.4% | [5] -13.1% | [6] -10.3%

CN(C)CCOc1c(Cc2ccccc2)ccc2cccnc12
inactive: [1] -1.65% | [2] 5.15% | [3] 3.05% | [4] -2.9% | [5] 1% | [6] 5.05%

CCCC(=O)Oc1ccc(C)cc1C(C)(C)C
inactive: [1] 6.65% | [2] -22.2% | [3] -4.95% | [4] 9.5% | [5] -10.2% | [6] 4.25%

CCOc1ccccc1NC(=O)C1CCCCC1C(=O)O (stereo not drawn)
inactive: [1] 14.2% | [2] 16.7% | [3] 14.6% | [4] 25.6% | [5] 12.7% | [6] 7.8%

COc1cc(-c2cc(=O)c3cc4c(=O)cc(-c5cc(OC)c(OC)c(OC)c5)oc4cc3o2)cc(OC)c1OC
inactive: [1] -11.2% | [2] 1.25% | [3] 11.2% | [4] -75% | [5] -7.7% | [6] -5%

CCN(C(=S)Nc1cccc2ccccc12)c1ccccc1
inactive: [1] -4.05% | [2] -11.3% | [3] 11.7% | [4] 2.4% | [5] -3.65% | [6] -7.9%

CC1=Nc2ccc(C)cc2N=C(C)C1
inactive: [1] 11.4% | [2] 4.1% | [3] 7.2% | [4] -29.4% | [5] 22.4% | [6] -1.6%

O=C1c2ccccc2C(=O)N1/N=C1/SC(=Nc2ccccc2)C(=Nc2ccccc2)N1c1ccccc1
inactive: [1] 6.3% | [2] 0% | [3] 15% | [4] 26.4% | [5] 14.8% | [6] 20.1%

Cc1nc2cc(C)c(C)cc2[nH]1
inactive: [1] -7.55% | [2] -1% | [3] 3.75% | [4] -9.15% | [5] 8.9% | [6] 5.8%

CNC(=O)NC(C)(C)CCCCC(C)(C)NC(=O)NC
inactive: [1] 0.5% | [2] 17.3% | [3] 28.3% | [4] -16.9% | [5] -4.65% | [6] 19.8%

CCOC(=O)c1cc(CC)sc1N
inactive: [1] -1.55% | [2] -9.75% | [3] 10.7% | [4] -10.2% | [5] 12.2% | [6] -12.5%

Cc1cn(C2OC(CO[Si](C)(C)C(C)(C)C)C(N(C)O[Si](C)(C)C(C)(C)C)C2[Se]c2ccccc2)c(=O)[nH]c1=O (stereo not drawn)
inactive: [1] -15.5% | [2] -3.1% | [3] 0.5% | [4] -8.65% | [5] -9.85% | [6] -15.2%

C=CCOCn1ccc(=O)[nH]c1=O
inactive: [1] 4.35% | [2] -3.05% | [3] 5.85% | [4] 3% | [5] 3.2% | [6] -3.05%

COc1ccc2nc(C)cc(N/N=C/c3cccc(C)n3)c2c1
inactive: [1] 3.95% | [2] -19.2% | [3] -1.55% | [4] -0.8% | [5] -29.8% | [6] -22.1%

C=CCNC(=S)NC=C(C(N)=O)C(N)=O
inactive: [1] -25.9% | [2] -33% | [3] -22.5% | [4] -19.5% | [5] -4.9% | [6] -19.9%

COc1ccc(/C(Cl)=C(\C=O)c2ccc(Cl)c(Cl)c2)cc1OC
inactive: [1] 28.1% | [2] 11.2% | [3] 27.5% | [4] -34.6% | [5] 0.7% | [6] 43.1%

O=C1c2c(c3c4ccccc4[nH]c3c3[nH]c4ccccc4c23)C(=O)N1Cc1ccccc1
inactive: [1] -9.4% | [2] -5.95% | [3] 4.95% | [4] -6.6% | [5] -5.45% | [6] 10.2%

CC(=O)OCc1ccnc2ccc(OC(C)=O)cc12
inactive: [1] 0.05% | [2] 15.4% | [3] -6.4% | [4] -8.75% | [5] -5.2% | [6] 2.75%

CCOC(=O)C(C)(C)C(=O)Nc1ccccc1
inactive: [1] 5.2% | [2] -7.6% | [3] -3.6% | [4] 24.9% | [5] 3.6% | [6] 5.7%
